Source: PubChem BioAssay (NCI)
About 79,000 compounds went through this panel and 15% of them were active in at least one assay; those are over-represented in the sample as a whole. Cut-off read from the data, not from the text of the source: active = growth inhibition above about 70%; inactive = the rest.

Key:
[1] = NCI Yeast Anticancer Drug Screen. Data for the rad50 strain (AID 155);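 note: 0% = growth of vehicle-only cultures of the same strain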; conditions: S. cerevisiae rad50 strain growth inhibition; at 50.0 µM; hits give high values
In short: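 A DNA repair-deficient yeast mutant serves as the test organism; compound-induced growth inhibition is calculated against vehicle-treated cells.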

[2] = NCI Yeast Anticancer Drug Screen. Data for the mec2-1 strain (AID 157); conditions: S. cerevisiae mec2-1 strain, at 50.0 µM, hits give high values
In short: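 Test agents were screened against the mec2-1 yeast strain, with defined DNA repair or cell cycle alteration. Growth was scored as inhibition against vehicle-only controls.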

[3] = NCI Yeast Anticancer Drug Screen. Data for the sgs1 mgt1 strain (AID 161);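 note: 0% = growth of cultures given vehicle only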; conditions: S. cerevisiae sgs1 mgt1 strain, at 50.0 µM, hits give high values
In short: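 Read-out: growth inhibition vs vehicle controls. Cells: mutant yeast strain deficient in DNA damage repair.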

[4] = NCI Yeast Anticancer Drug Screen. Data for the cln2 rad14 strain (AID 165);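 note: 0% = growth equal to vehicle treated cultures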; conditions: S. cerevisiae cln2 rad14 strain, at 50.0 µM, hits give high values
In short: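 Growth of compound-exposed yeast (cln2 rad14 genotype) measured and expressed as inhibition relative to vehicle.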

[5] = NCI Yeast Anticancer Drug Screen. Data for the bub3 strain (AID 167); conditions: S. cerevisiae bub3 mutant strain, at 50.0 µM, hits give high values
In short: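 Inhibition values come from growth of compound-treated mutant yeast normalised to vehicle-treated controls.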

[6] = NCI Yeast Anticancer Drug Screen. Data for the mlh1 rad18 strain (AID 175); conditions: S. cerevisiae mlh1 rad18 strain growth inhibition; at 50.0 µM; hits give high values
In short: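 In this whole-cell yeast screen, a strain with altered DNA damage repair is challenged with compound, and its growth is measured against matched vehicle-treated controls.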

Measured: growth inhibition

N#CCc1ccc(/C(C#N)=C2/OC(=N)C(c3ccc(CC#N)cc3)C2=O)cc1 (stereo not given)
inactive: [1] -10.3% | [2] 2.65% | [3] -5.45% | [4] -21.6% | [5] -20.7% | [6] -16.4%

O=[N+]([O-])c1ccc(N/N=C(/c2ccc(Cl)cc2)c2ccccc2Cl)c([N+](=O)[O-])c1
inactive: [1] -15.8% | [2] 1.2% | [3] -6.25% | [4] -16.8% | [5] 3.35% | [6] 21.4%

COc1ccc(CCN=C(c2ccccc2)c2ccccc2)cc1OC
inactive: [1] 22.4% | [2] 10.2% | [3] 8.75% | [4] -27.4% | [5] 10.3% | [6] 12.7%

CN(C)CCCNC(=O)CCNC(=O)c1cc(NC(=O)c2cc(NC(=O)c3cc(NC(=O)c4nccn4C)cn3C)cn2C)cn1C
inactive: [1] 24.4% | [2] -23.4% | [3] -17.2% | [4] 12.4% | [5] -5.15% | [6] 7.15%

O=C1C(=Cc2ccc([N+](=O)[O-])o2)C(=O)N(CCc2ccccc2)S(=O)(=O)N1CCc1ccccc1
inactive: [1] 38.9% | [2] -3.65% | [3] 10.8% | [4] -22.5% | [5] -6.6% | [6] 2.4%

NC(=O)C(=O)C(c1ccccc1)S(=O)(=O)Cc1ccccc1 (stereo not given)
inactive: [1] -59.5% | [2] -39.1% | [3] -40.3% | [4] -13.7% | [5] -25.4% | [6] -32.1%

COc1ccc(-c2ccc(OC)cc2)cc1
inactive: [1] 2.9% | [2] -2.75% | [3] -3.8% | [4] -0.65% | [5] 21.4% | [6] 3%

CC1(C)N=C(N)N=C(N)N1c1ccc(NC(=O)Nc2ccccc2)cc1
inactive: [1] 16.6% | [2] -13.2% | [3] 16.1% | [4] -43.2% | [5] -2.35% | [6] 10.3%

C(=Nc1ccc(SSc2ccc(N=Cc3ccc4c(c3)OCO4)cc2)cc1)c1ccc2c(c1)OCO2
inactive: [1] 18.8% | [2] 0.05% | [3] -0.95% | [4] -8.55% | [5] 8.75% | [6] 17.2%

CC(C)(C)C(c1ccccc1)[N+](C)(C)C (stereo not given)
inactive: [1] -22.2% | [2] -2% | [3] -2.05% | [4] 18.9% | [5] 15.2% | [6] 29.9%

COC(=O)C(=C/c1ccc(OC)cc1)/C(C(=O)O)=C(/C)c1ccccc1
inactive: [1] 9.9% | [2] 17.1% | [3] -14.2% | [4] -11.2% | [5] -18.6% | [6] -9.8%

Cc1ccc(NC(=O)C2C(=O)N(c3ccc(C)cc3)C(=O)/C2=N\NC(N)=S)cc1 (stereo not given)
inactive: [1] -29.7% | [2] -25.1% | [3] -38% | [4] -10.4% | [5] -10% | [6] -26.8%

COC1C(C(=O)O)=CC=CC1OC(C)=O (stereo not given)
inactive: [1] 10.6% | [2] -5.45% | [3] -2.55% | [4] -44.1% | [5] 2.8% | [6] 13.6%

CNc1ncnc2c1ncn2C1OC(CO)C(O)C1O (stereo not given)
inactive: [1] -1.4% | [2] 9.95% | [3] 4.45% | [4] -20.1% | [5] -4.1% | [6] 6%

CC(CO)(CO)N1C(=O)c2cccc3cc([N+](=O)[O-])cc(c23)C1=O
inactive: [1] 31.4% | [2] 29.1% | [3] 50.1% | [4] 31.1% | [5] 35.2% | [6] 14.3%

N#Cc1ccc2ccccc2c1
inactive: [1] 4.65% | [2] -7% | [3] 3% | [4] -4.65% | [5] 10.7% | [6] -16.8%

CC1=CC2C3C(=O)OC(=O)C3C1C(Cc1ccccc1)N2C (stereo not given)
inactive: [1] 14.5% | [2] -1.85% | [3] 10.6% | [4] 12.9% | [5] -6.55% | [6] 21.5%

CC(N(C)Cc1ccccc1)C(C)(O)c1ccccc1 (stereo not given)
inactive: [1] -10.4% | [2] 6.55% | [3] 7.75% | [4] -24.9% | [5] 51% | [6] 30.8%

CS(=O)(=O)C(CCC(=O)c1cccs1)C(=O)c1ccccc1 (stereo not given)
inactive: [1] -2.95% | [2] 3.25% | [3] -6.65% | [4] 1.85% | [5] 0.2% | [6] 14.4%

C/C(=C\c1ccccc1)C(=O)c1ccccc1
inactive: [1] -0.45% | [2] 3.85% | [3] 1.3% | [4] -3.15% | [5] 3.45% | [6] 20%
